From PubChem BioAssay AID1159580 (chemical genetic matrix, 2015)
In all, about 5,500 compounds went through this assay and about 2,000 (36%) were called active. Roughly 18% stayed inconclusive and do not appear here. Cut-off read from the data, not from the text of the source: active = normalized growth mostly below about 0.91 (no sharp cut-off); inconclusive = no clear call, values can overlap the other calls; inactive = mostly above about 0.92. The list shows a part of the results.

Experiment: chemical genetic growth profiling, strain panel (AID 1159580);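 note: tested at 20 µM; growth read once vehicle control cultures reached saturation at 30 °C; 1 = growth at the plate median or of vehicle wells; lower values mean less growth of the strain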
Details: S. cerevisiae deletion strains, growth OD
[1] = locus YAR019C, strain CDC15, active compounds read low
[2] = locus YBL105C, strain PKC1, active compounds read low
[3] = locus YBR135W, strain CKS1, active compounds read low
[4] = locus YBR136W, strain MEC1, active compounds read low
[5] = locus YBR160W, strain CDC28, active compounds read low
[6] = locus YDL017W, strain CDC7, active compounds read low
[7] = locus YDL028C, strain MPS1, active compounds read low
[8] = locus YDL101C, strain DUN1, active compounds read low
[9] = locus YDL108W, strain KIN28, active compounds read low
[10] = locus YDL132W, strain cdc53, active compounds read low
[11] = locus YDL214C, strain PRR2, active compounds read low
[12] = locus YDR052C, strain DBF4, active compounds read low
[13] = locus YDR054C, strain cdc34, active compounds read low
[14] = locus YDR226W, strain ADK1, active compounds read low
[15] = locus YDR477W, strain SNF1, active compounds read low
[16] = locus YER123W, strain YCK3, active compounds read low
[17] = locus YER133W, strain GLC7, active compounds read low
[18] = locus YFL009W, strain cdc4, active compounds read low
[19] = locus YFL029C, strain CAK1, active compounds read low
[20] = locus YFR003C, strain YPI1, active compounds read low
[21] = locus YFR019W, strain FAB1, active compounds read low
[22] = locus YFR028C, strain CDC14, active compounds read low
[23] = locus YGR040W, strain KSS1, active compounds read low
[24] = locus YGR052W, strain FMP48, active compounds read low
[25] = locus YGR092W, strain DBF2, active compounds read low
[26] = locus YHR030C, strain SLT2, active compounds read low
[27] = locus YHR079C, strain IRE1, active compounds read low
[28] = locus YHR082C, strain KSP1, active compounds read low
[29] = locus YHR205W, strain SCH9, active compounds read low
[30] = locus YIL147C, strain SLN1, active compounds read low
[31] = locus YJL095W, strain BCK1, active compounds read low
[32] = locus YJL128C, strain PBS2, active compounds read low
[33] = locus YJL157C, strain FAR1, active compounds read low
[34] = locus YJR016C, strain ILV3, active compounds read low
[35] = locus YJR066W, strain TOR1 (second series), active compounds read low
[36] = locus YJR066W, strain TOR1, active compounds read low
[37] = locus YKL048C, strain ELM1, active compounds read low
[38] = locus YKL101W, strain HSL1, active compounds read low
[39] = locus YKL193C, strain SDS22, active compounds read low
[40] = locus YKL203C, strain TOR2, active compounds read low
[41] = locus YLR113W, strain HOG1, active compounds read low
[42] = locus YLR133W, strain CKI1, active compounds read low
[43] = locus YLR403W, strain SFP1, active compounds read low
[44] = locus YML070W, strain DAK1, active compounds read low
[45] = locus YMR001C, strain CDC5, active compounds read low
[46] = locus YMR205C, strain PFK2 (second series), active compounds read low
[47] = locus YMR277W, strain FCP1, active compounds read low
[48] = locus YNL006W, strain LST8, active compounds read low
[49] = locus YNL020C, strain ARK1, active compounds read low
[50] = locus YNL161W, strain CBK1, active compounds read low
[51] = locus YNL183C, strain NPR1, active compounds read low
[52] = locus YNL207W, strain RIO2, active compounds read low
[53] = locus YNL222W, strain SSU72, active compounds read low
[54] = locus YNL307C, strain MCK1 (second series), active compounds read low
[55] = locus YOL078W, strain AVO1, active compounds read low
[56] = locus YOL136C, strain PFK27, active compounds read low
[57] = locus YOR061W, strain CKA2, active compounds read low
[58] = locus YOR119C, strain RIO1, active compounds read low
[59] = locus YOR231W, strain MKK1, active compounds read low
[60] = locus YOR329C, strain SCD5, active compounds read low
[61] = locus YPL031C, strain PHO85, active compounds read low
[62] = locus YPL153C, strain RAD53, active compounds read low
[63] = locus YPL204W, strain HRR25, active compounds read low
[64] = locus YPL209C, strain IPL1, active compounds read low
[65] = locus YPL256C, strain CLN2, active compounds read low
[66] = locus YPR025C, strain CCL1, active compounds read low
[67] = locus YPR106W, strain ISR1, active compounds read low
[68] = locus YPR111W, strain DBF20, active compounds read low
[69] = strain NNK1, active compounds read low
[70] = strain TSCII, active compounds read low
[71] = locus YAL040C, strain CLN3, active compounds read low
[72] = locus YCL061C, strain MRC1 (second series), active compounds read low
[73] = locus YDR363W, strain ESC2, active compounds read low
[74] = locus YER002W, strain NOP16, active compounds read low
[75] = locus YGR078C, strain PAC10, active compounds read low
[76] = locus YJR075W, strain HOC1, active compounds read low
[77] = locus YMR263W, strain SAP30, active compounds read low
[78] = locus YMR307W, strain GAS1, active compounds read low
[79] = locus YNL128W, strain TEP1, active compounds read low
[80] = locus YNL175C, strain NOP13, active compounds read low
[81] = locus YNL197C, strain WHI3, active compounds read low
[82] = locus YNL224C, strain SQS1, active compounds read low
[83] = locus YNL322C, strain KRE1, active compounds read low
[84] = locus YOR083W, strain WHI5 (second series), active compounds read low
[85] = locus YPL055C, strain LGE1, active compounds read low
[86] = locus YPL241C, strain CIN2, active compounds read low
[87] = locus YAL013W, strain DEP1, active compounds read low
[88] = locus YDR150W, strain NUM1, active compounds read low
[89] = locus YNL153C, strain GIM3, active compounds read low

Measured: normalized growth

Cc1oc(C(C)(C)C)cc1-c1cc(N)n(-c2ccc(I)cc2)n1
inactive: [1] 1 | [2] 1.01 | [3] 1.02 | [4] 0.992 | [5] 1.01 | [6] 1.01 | [7] 0.976 | [8] 0.987 | [9] 1.02 | [10] 1.01 | [11] 1.15 | [12] 1 | [13] 1.01 | [14] 0.987 | [15] 0.956 | [16] 0.946 | [17] 0.992 | [18] 0.992 | [19] 0.995 | [20] 1 | [21] 0.967 | [22] 1 | [23] 0.985 | [24] 0.985 | [25] 0.882 | [27] 0.894 | [28] 0.957 | [29] 0.885 | [30] 0.997 | [31] 0.851 | [32] 0.961 | [33] 0.979 | [34] 1.01 | [35] 0.936 | [36] 0.903 | [37] 0.98 | [38] 0.948 | [39] 1.02 | [40] 1.05 | [42] 0.943 | [43] 0.965 | [44] 0.971 | [45] 1 | [46] 0.94 | [48] 1.01 | [49] 0.968 | [50] 1.02 | [51] 0.988 | [52] 1.02 | [53] 1.03 | [54] 0.935 | [55] 1.03 | [56] 0.959 | [57] 0.944 | [58] 0.972 | [59] 0.927 | [60] 1.01 | [61] 0.983 | [62] 0.987 | [63] 0.964 | [64] 1.01 | [65] 0.892 | [66] 1.01 | [67] 0.992 | [68] 0.989 | [69] 1 | [70] 1.01
active: [26] 0.717 | [41] 0.815 | [47] 1.13 [resistant]

C[C@@H](N)Cc1cnc[nH]1
inactive: [71] 0.96 | [72] 1.01 | [73] 1.02 | [74] 1.01 | [75] 1.02 | [76] 1.02 | [77] 1.01 | [78] 1.02 | [79] 1.01 | [80] 1.01 | [81] 1.02 | [82] 1.02 | [83] 1.02 | [84] 1.04 | [85] 1.03 | [86] 1.01

O=C(Nc1ccc(Br)cc1Cl)C(Cl)(Cl)Cl
inactive: [87] 0.975 | locus YBR229C, strain ROT2, active compounds read low 0.964 | [8] 0.996 | [88] 0.97 | locus YEL061C, strain CIN8, active compounds read low 0.945 | [75] 0.943 | locus YHR087W, strain rtc3, active compounds read low 0.935 | locus YJR043C, strain POL32, active compounds read low 0.957 | locus YKL190W, strain CNB1, active compounds read low 0.941 | locus YLR058C, strain SHM2 (second series), active compounds read low 0.94 | locus YLR085C, strain ARP6, active compounds read low 0.782 | locus YML094W, strain GIM5, active compounds read low 1.04 | locus YMR219W, strain ESC1, active compounds read low 0.955 | [77] 0.963 | [89] 0.962 | locus YNL298W, strain CLA4 (second series), active compounds read low 0.855 | [83] 0.95 | locus YNR030W, strain Alg12, active compounds read low 0.935 | [85] 0.956 | [86] 1.02
active: [26] 0.635 | [76] 0.888 | locus YLR039C, strain RIC1, active compounds read low 0.609 | locus YLR262C, strain YPT6, active compounds read low 0.635 | [78] 0.56 | locus YOL006C, strain TOP1, active compounds read low 0.681 | locus YPR135W, strain CTF4, active compounds read low 0.64

C/C(O)=C(\C#N)C(=O)Nc1cc(Br)ccc1Br
inactive: [87] 0.98 | [71] 1.01 | [72] 0.99 | [88] 0.989 | [73] 1.05 | [74] 1 | [75] 0.97 | locus YGR229C, strain SMI1, active compounds read low 1.01 | [76] 1.02 | [77] 0.969 | [89] 0.999 | [80] 0.959 | [81] 0.961 | [82] 0.967 | [83] 0.983 | [84] 0.972 | [86] 0.98

O=C(Nc1ccccc1Sc1ccc([N+](=O)[O-])cc1[N+](=O)[O-])C(Cl)(Cl)Cl
inactive: [1] 0.972 | [2] 0.972 | [3] 0.973 | [4] 0.97 | [5] 0.983 | [6] 0.975 | [7] 0.973 | [8] 0.976 | [9] 0.958 | [10] 0.983 | [11] 0.987 | [12] 0.974 | [13] 0.971 | [14] 0.965 | [15] 0.977 | [16] 0.986 | [17] 0.969 | [18] 0.96 | [19] 0.973 | [20] 0.965 | [21] 0.984 | [22] 0.966 | [23] 0.975 | [24] 1.02 | [25] 0.985 | [26] 1.02 | [27] 0.967 | [28] 1.06 | [29] 0.795 | [30] 0.972 | [31] 1.01 | [32] 0.92 | [33] 0.97 | [34] 0.971 | [35] 0.967 | [36] 1.1 | [37] 0.976 | locus YKL067W, strain YNK1, active compounds read low 0.982 | [38] 1 | [39] 0.965 | [40] 1.02 | [41] 1.04 | [42] 0.977 | [43] 0.873 | [44] 0.998 | [45] 0.975 | [46] 0.973 | [47] 0.955 | [48] 0.991 | [49] 0.994 | [50] 0.968 | [51] 1.1 | [52] 0.967 | [53] 0.976 | [54] 1 | [55] 0.978 | [56] 0.982 | [57] 0.98 | [58] 1.05 | [59] 1.08 | [60] 0.986 | [61] 0.959 | [62] 0.975 | [63] 0.966 | [64] 0.971 | [65] 0.996 | [66] 0.991 | [67] 0.952 | [68] 0.964 | [69] 0.972 | [70] 0.981

Oc1ccc2c3c1O[C@H]1[C@@H](O)CC[C@@]4(O)C(C2)N(CC2CCC2)CCC314 (stereo partly specified)
inactive: [71] 1.01 | [72] 0.998 | [88] 1.01 | [73] 1.01 | [74] 1 | [77] 1 | [78] 0.998 | [79] 0.995 | [89] 1.01 | [80] 1.01 | [81] 1.03 | [82] 1.02 | [83] 1.01 | [84] 0.984 | [86] 1
